The whole screen tested about 220,000 compounds, of which about 710 (0.32%) were called active. Rule as the data show it: active = binding response below about 49% or above about 150%; inactive = in between. The sample as a whole holds a higher share of actives than the screen did.
biological target: Guanine nucleotide-binding protein G(o) subunit alpha (Homo sapiens) (UniProt P09471); assay: modulators of RGS4 binding to Galphao, primary screen, biochemical, multiplexed bead flow cytometry (AID 1415); settings: at 10 µM, actives lie on both sides;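 also: fluorescent Galphao activated with aluminum fluoride binding bead-coupled RGS4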
Sequence (P09471 whole entry, looked up): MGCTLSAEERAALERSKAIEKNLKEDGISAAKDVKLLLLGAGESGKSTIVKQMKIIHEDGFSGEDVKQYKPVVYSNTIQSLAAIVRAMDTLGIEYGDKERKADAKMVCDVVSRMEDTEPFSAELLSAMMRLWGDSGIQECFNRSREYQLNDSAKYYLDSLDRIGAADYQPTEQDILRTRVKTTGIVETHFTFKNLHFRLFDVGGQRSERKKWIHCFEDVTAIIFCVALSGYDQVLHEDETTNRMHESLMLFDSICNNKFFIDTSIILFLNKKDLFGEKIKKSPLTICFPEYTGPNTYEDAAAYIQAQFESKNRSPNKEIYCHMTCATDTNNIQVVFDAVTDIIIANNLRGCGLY

Structure (SMILES) | binding response (% of control)
COC(=O)[C@H]1Cc2cnoc2C[C@]1(C)C(=O)O | 101% (inactive)
O=C(OCC1O[C@@H](OC(=O)c2cc(O)c(O)c(O)c2)[C@@H](OC(=O)c2cc(O)c(O)c(O)c2)[C@@H](OC(=O)c2cc(O)c(O)c(O)c2)[C@@H]1OC(=O)c1cc(O)c(O)c(O)c1)c1cc(O)c(O)c(O)c1 (stereo not given in full) | 1.38% (active)
Cc1ccc(NC(=O)CNCc2ccccn2)cc1S(=O)(=O)N(C)C | 97.3% (inactive)
Cc1ccc(NC(=O)Nc2cccc(C(F)(F)F)c2)nc1 | 99.7% (inactive)
COc1ccc(Cl)cc1C(=O)NNC(=O)c1nc2nc(C)cc(C)n2n1 | 103% (inactive)
Cc1ccc(N2C(=O)C3C(c4ccccc4)(C2=O)C3(c2ccccc2)c2ccccc2)cc1 (stereo not given) | 8.37% (active)
O=C(CN1CCCCCC1)N1c2ccccc2Sc2ccc(C(F)(F)F)cc21 | 89.3% (inactive)
CCc1c(C)nc2cc(-c3cccs3)[nH]n2c1=O | 93.5% (inactive)
Cn1c(CC2Sc3ccccc3NC2=O)nnc1SCC(=O)c1ccc(Cl)cc1 (stereo not given) | 88.2% (inactive)
CCN(CC)c1ccc(S(=O)(=O)N2CCOCC2)cc1NC(=O)CSc1cccc[n+]1[O-] | 91.7% (inactive)
Cc1[nH]c2ccccc2c1/C=N/NC(=O)CNC(=O)c1ccc2c(c1)OCO2 | 111% (inactive)
COc1ccc(/C=C/C(=O)Nc2ccc(C34CC5CC(CC(O)(C5)C3)C4)cc2)cc1OC | 102% (inactive)
CC(OC(=O)c1ccc2ccccc2n1)C(=O)c1ccccc1 (stereo not given) | 103% (inactive)
CCCCCCCN=C(C)c1ccccc1O | 103% (inactive)
CCOc1ccc(-c2c(C)n([O-])c3c([n+]2=O)CCCC3)cc1 | 102% (inactive)
CCCSc1nc(NCc2ccco2)c2c3c(sc2n1)COC(C)(CC)C3 (stereo not given) | 104% (inactive)
CCOc1ccc(NC(=O)CSc2ncnc3c2sc2ccccc23)cc1 | 103% (inactive)
CCOc1ccccc1Oc1cn[nH]c1-c1ccc(OC)cc1O | 99% (inactive)
COc1cccc(C(=O)NCCSc2ccc(Br)cc2)c1 | 19.5% (active)
CC(=O)Nc1ccc(/C=N/NC(=O)c2cccs2)cc1 | 99.4% (inactive)
Cc1cc(C)n(-c2ccc3nncn3n2)n1 | 97.6% (inactive)
COc1cc(OC)cc(C(=O)NCCSCc2ccco2)c1 | 93.2% (inactive)
COC(=O)CCCC1=CC2=CC(=O)C(C)(OC(=O)c3cccs3)C(=O)C2=CN1c1cccc(C#N)c1 (stereo not given) | 96% (inactive)

Structure (SMILES) | binding response (% of control)
Clc1ccc(C2CC(c3cccs3)n3ncnc3N2)cc1Cl (stereo not given) | 97.8% (inactive)
COc1ccc(CC(=O)n2nc(-c3cccnc3)nc2N)cc1 | 96.8% (inactive)
CC1CCN(C(=S)NC2CC3CCC2C3)CC1 (stereo not given) | 107% (inactive)
Cc1cs/c(=N\N=C\c2ccc(O)cc2)n1Cc1ccco1 | 99.6% (inactive)
CCC(=O)NC(Nc1cc(C)ccn1)(C(F)(F)F)C(F)(F)F | 104% (inactive)
CCCCCCCCCOC1OC(CO)C(O)C(O)C1NC(C)=O (stereo not given) | 98.8% (inactive)
COc1ccc(NC(=O)Cn2c(=O)n(Cc3ccco3)c(=O)c3ccccc32)cc1 | 101% (inactive)
CCOC(=O)C1C(c2ccc(Cl)cc2)NC(=S)NC1(O)C(F)(F)F (stereo not given) | 102% (inactive)
Cc1[nH]c2ccccc2c1/C=N\NC(=O)Cn1nnc(-c2ccccc2)n1 | 102% (inactive)
COc1ccc(Cl)cc1C(=O)NNC(=S)NC(=O)/C=C/c1ccco1 | 104% (inactive)
O=C(CSc1ccc([N+](=O)[O-])cn1)Nc1ccc(N2CCOCC2)c(Cl)c1 | 94.7% (inactive)
O=S(=O)(c1ccccc1)N(CC(O)CN1CCCCC1)c1ccccc1 (stereo not given) | 103% (inactive)
CCOC(=O)C1Cn2c(nc3c(c2=O)C(C)(CC)Cc2ccccc2-3)S1 (stereo not given) | 93% (inactive)
CCC(=O)Nc1cccc(C2=NOC3(C2)C[C@@H](C(N)=O)N(C(=O)c2cc([N+](=O)[O-])cc([N+](=O)[O-])c2C)C3)c1 (stereo not given in full) | 96% (inactive)
CCN(CC)S(=O)(=O)c1ccc(NC(=O)c2cccnc2Cl)c(NC(=O)c2cccnc2Cl)c1 | 101% (inactive)
CC(=O)Nc1nc(N(C)C)nc(N(C)C)n1 | 14.5% (active)
CC(C)=CCC/C(C)=C/C(=O)O | 92.6% (inactive)
COc1ccc(CCNS(=O)(=O)c2cccc3cccnc23)cc1OC | 97.9% (inactive)
Nc1ccc(C(=O)OCC(=O)NC2CCS(=O)(=O)C2)cc1[N+](=O)[O-] (stereo not given) | -18.4% (active)
Cc1ccccc1C1=NC(C(F)(F)F)(C(F)(F)F)c2c(n(-c3ccc(F)cc3)c(=O)[nH]c2=O)N1 | 104% (inactive)
COc1ccc(OC)c(-n2c(-c3ccn[nH]3)n[nH]c2=S)c1 | 96.7% (inactive)
COc1ccc(C)cc1S(=O)(=O)N(CC(=O)Nc1cccc([N+](=O)[O-])c1)c1ccc(C)cc1 | 87.7% (inactive)
N#Cc1nc(Cc2ccccc2)oc1NCCc1ccccc1 | 103% (inactive)

Structure (SMILES) | binding response (% of control)
COc1ccccc1NC(=O)CCCc1c[nH]c2ccccc12 | 440% [activator] (active)
CCOCCCNC(=O)C(NC(=O)c1ccc(=O)[nH]c1)c1ccc(Cl)cc1 (stereo not given) | 98.1% (inactive)
CC(C)=CCc1c(O)c(CC=C(C)C)c2occ(-c3ccc(O)cc3)c(=O)c2c1O | 96.8% (inactive)
COc1ccc(C)cc1NC(=O)CSc1ccc(Cl)cc1 | 105% (inactive)
COCCNC(=S)N/N=C/c1c(C)[nH]c2ccccc12 | 159% [activator] (active)
Cc1cc(C)cc(N(CC(=O)Nc2c(C)n(C)n(-c3ccccc3)c2=O)S(C)(=O)=O)c1 | -43.6% (active)
CCCNC(=S)NC1CC2CCCC(C1)N2CC(C)C (stereo not given) | 99.3% (inactive)
Cc1cccc(NC(=O)CSc2nnc(CCNC(=O)OC(C)(C)C)o2)c1C | 93.8% (inactive)
CCOc1cc(NC(=O)c2ccccn2)c(OCC)cc1NC(=O)c1ccc(OC)cc1 | 102% (inactive)
CCOC(=O)C1Sc2[nH]c(=O)sc2C(c2ccc(Cl)cc2)C1C(=O)OCC (stereo not given) | -41.2% (active)
COc1ccccc1C(=O)n1nc(-c2ccccc2)nc1N | 98.8% (inactive)
COc1ccc(CNC(=O)C2CCC(CNc3c(N4CCOCC4)c(=O)c3=O)CC2)cc1 (stereo not given) | 106% (inactive)
COCC(C)n1c(C)cc(C(=O)COc2ccc(C)nc2[N+](=O)[O-])c1C (stereo not given) | 99.8% (inactive)
Cc1ccc(C(=O)Nc2nc(N)n(-c3ccccc3)n2)cc1 | 103% (inactive)
O=C(CN1CCCCC1)N1c2ccccc2Sc2ccc(C(F)(F)F)cc21 | 21.1% (active)
O=C(CSc1nnc(-c2cccs2)n1Cc1ccccc1)N1CCc2ccccc2C1 | 99.4% (inactive)
O=C(CCCCCn1c(=O)[nH]c2ccccc2c1=O)NCCc1c[nH]c2ccccc12 | 100% (inactive)
CCOc1cccc(OCCCOc2cccc3cccnc23)c1 | 93% (inactive)
O=C(COC(=O)/C=C/c1ccc2c(c1)OCO2)NC1CCS(=O)(=O)C1 (stereo not given) | 104% (inactive)
COCCCn1c(-c2cccs2)nc2nc3ccccc3nc21 | 103% (inactive)
CCN(CC)CCOc1ccc2c(c1)C(=NNC(=O)c1ccccn1)c1cc(OCCN(CC)CC)ccc1-2 | 172% [activator] (active)
COc1cc(OC)nc(NC(=O)CCl)n1 | 101% (inactive)
Cc1ccc(OCC(=O)Nc2nnc(-c3ccco3)s2)cc1 | 102% (inactive)

Structure (SMILES) | binding response (% of control)
CC(=O)c1ccc(NC(=S)N(Cc2ccccc2)C(C)C2CC2)cc1 (stereo not given) | 106% (inactive)
Nc1ccccc1Sc1cc(Cl)nnc1Cl | 97.6% (inactive)
CCN(CC)CCN1C(=O)C(=O)/C(=C(/O)c2ccc(OC)c(OC)c2)C1c1ccccn1 (stereo not given) | 99.2% (inactive)
CC(NC(=O)C1CCC(CNc2c(N3CCOCC3)c(=O)c2=O)CC1)c1ccccc1 (stereo not given) | 99.8% (inactive)
C#CCOCCOCCOCCNc1nc(N2CCN(C(=O)[C@H](CCC(=O)O)n3cc(C(N)CO)nn3)CC2)nc(N2CCN(C(=O)[C@H](CCCCN)n3cc(C(N)CC(C)C)nn3)CC2)n1 (stereo not given in full) | 104% (inactive)
Fc1ccccc1/C=N/n1c(-c2cccnc2)n[nH]c1=S | 102% (inactive)
CC(=O)c1cc(-c2ccccc2)n(CC(=O)NC2CCCCC2)c1C | 94.2% (inactive)
CCOC(=O)c1c(Cc2ccc(Cl)cc2)c[nH]c1C | 102% (inactive)
COC(=O)c1ccccc1OCC(=O)N1CCN(c2ccc(Cl)cc2)CC1 | 349% [activator] (active)
CC(C(=O)O)n1cnc2sc3c(c2c1=O)CCCC3 (stereo not given) | 94.7% (inactive)
FC(F)Oc1ccccc1C1CC(c2ccc(Br)s2)Nc2ncnn21 (stereo not given) | 187% [activator] (active)
Cc1ccsc1/C=N/Nc1ccc(Cl)nn1 | 108% (inactive)
COc1ccccc1NC(=O)C[n+]1ccccc1 | 96% (inactive)
Cn1cc(C(=O)NCc2ccccc2F)cn1 | 101% (inactive)
COc1cc(C(=O)OCc2ccc([N+](=O)[O-])cc2)cc(OC)c1OC | 98.2% (inactive)
Cc1ccc(S(=O)(=O)CC(=O)Nc2c(C)n(C)n(-c3ccccc3)c2=O)cc1 | 97.9% (inactive)
Cc1cc(N2CCOCC2)nc(-c2ccc(Br)cc2)n1 | 95.9% (inactive)
C=CCn1c(=NC(=O)c2ccc(S(=O)(=O)N3CCCC3)cc2)sc2cc(NC(C)=O)ccc21 | 94.5% (inactive)
C=CCc1cccc2cc(C(=O)Nc3ccc(NC(C)=O)cc3)c(=O)oc12 | 102% (inactive)
CC(=O)NC1C(OCc2ccccc2)OC(COC(C)=O)C(OC(C)=O)C1OC(C)=O (stereo not given) | 101% (inactive)
CC(C)C(NS(=O)(=O)c1cccs1)C(=O)Nc1nc(C(C)(C)C)cs1 (stereo not given) | 99% (inactive)

Source: PubChem BioAssay AID1415 (NMMLSC, 2008)
